Source: PubChem BioAssay
Records with an inconclusive call do not appear. The source made the active and inactive calls.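 Rule for the calls, unless noted: active = binding below the plate cutoff, the plate median minus 3 SD, with a reading above zero; inconclusive = below the plate cutoff but reading exactly zero; inactive = the rest.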

What was measured:
[1] = yeast TOR pathway RPL19A-GFP modulators, primary screen, cell-based, S. cerevisiae, multiplex flow cytometry (AID 1862; in the data active = percent of DMSO control GFP below about 86%;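 note: lower values mimic rapamycin by blocking the RPL19A rise seen in DMSO cells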); conditions: S. cerevisiae RPL19A-GFP strain, flow cytometry fluorescence, 3 h; at 10 µM; stronger effect = lower value
[2] = modulators of MEP2-GFP levels in yeast, primary screen, S. cerevisiae, multiplex flow cytometry (AID 1867;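 active = GFP response, as percent of the DMSO control, above the screen-wide mean plus 3 SD, about 139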;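 note: median GFP channel fluorescence of barcode-gated MEP2-GFP cells measured by flow cytometry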); conditions: S. cerevisiae MEP2-GFP strain, 3 h, at 10 µM, stronger effect = higher value, 100% means same as DMSO wells
[3] = modulators of CIT2-GFP expression in yeast, primary screen, S. cerevisiae, GFP fusion, multiplex flow cytometry (AID 1870;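 active = percent response above a set limit, the screen-wide mean plus 3 SD, cut at about 130% in these data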;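 note: barcoded CIT2-GFP strain pooled with four other GFP strains with rapamycin as positive control; median GFP fluorescence per well over plate mean of DMSO wells so 100% = DMSO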); conditions: 3 h, at 10 µM, stronger effect = higher value
[4] = modulators of LAP4-GFP expression in yeast, primary screen, S. cerevisiae, multiplex flow cytometry (AID 1873;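 active = GFP signal, as percent of the solvent control, above the screen mean plus 3 SD, about 149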); conditions: 3 h, at 10 µM, stronger effect = higher value
[5] = modulators of AGP1-GFP expression in yeast TOR pathway, primary screen, cell-based, multiplex flow cytometry, S. cerevisiae (AID 1887;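 active = GFP signal above the screen-wide mean plus 3 SD, that is over about 124.5% of the solvent control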;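 note: AGP1-GFP fusion strain of S. cerevisiae within a five-strain barcoded multiplex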); conditions: 3 h, at 10 µM, stronger effect = higher value
[6] = inhibitors of CD8+ T cell-vesicle binding, pilot screen, LFA-1/ICAM-1 modulator project, MLPCN validation set, flow cytometry (AID 2523;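 active = response below a set limit, under 55% cells CD8-positive and vesicle-bound, and CD8 cells' 90th-percentile brightness under 279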;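 for vesicle binding response: mean PE anti-B7-1 fluorescence of CD8+ cells relative to row control; 100% = QL9-loaded vesicles with DMSO vehicle in the same plate row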); conditions: 2C mouse CD8+ T cells, at 7 µM, stronger effect = lower value; double positive events: measured here: CD8+/vesicle+ event percentage
[7] = target: Integrin beta-1 (Homo sapiens) + Integrin alpha-4 (Homo sapiens) (UniProt P13612+P05556); test: inhibition of HUTS-21 binding to VLA-4, pilot screen, VLA-4 allosteric modulator project, U937 cells, HUTS-21 mAb, flow cytometry, validation set (AID 2674;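 active = inhibition above 50%, about 3 SD of the validation set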;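 note: antibody binding induced by the VLA-4 ligand LDV present at three times its Kd; 0% = LDV ligand with antibody and no compound and 100% = antibody without LDV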); conditions: HUTS-21 LIBS mAb binding, at 6.7 µM, stronger effect = higher value, binding induced by LDV ligand
[8] = superoxide lowering in aged yeast cells, pilot screen, validation compound set (AID 2706;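 active = superoxide response below 65% of plate, a cut near 3 SD across the whole screen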;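 note: yeast exposed to compound for one week at 30 degrees C before staining; 100% = mean of all compound wells on the same plate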); conditions: S. cerevisiae aging, superoxide DHE fluorescence; at 10 µM; stronger effect = lower value
[9] = target: Beta-adrenergic receptor kinase 1 (Homo sapiens) (UniProt P25098); test: GRK2 binders displacing RNA aptamer, biochemical, validation, human GRK2, bead flow cytometry (AID 488806;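 active = aptamer binding inhibition above 30%, about 3 SD of noise from non-fluorescent compounds; inactive = inhibition at or below 30%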); conditions: bead-bound GRK2, FAM-aptamer displacement, at 10 µM, stronger effect = higher value
[10] = target: Beta-2 adrenergic receptor (Homo sapiens) (UniProt P07550); test: beta2AR agonists driving receptor internalization, pilot screen, cell-based, FAP fluorogen, flow cytometry, validation set (AID 504459;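 active = percent response above 42, roughly 3 SD of non-fluorescent test compounds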;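 note: agonist-driven loss of surface beta2AR via internalization measured by FAP dye flow cytometry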); conditions: Am2.2-beta2AR cells, FAP surface receptor flow cytometry; at 10 µM; stronger effect = higher value
[11] = target: AP-2 complex subunit beta (Homo sapiens) (UniProt P63010); test: inhibitors of arrestin peptide binding to AP2, pilot screen, biochemical, validation set, GST-AP2 beads, flow cytometry (AID 504541;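 active = inhibition above 54%, about 3 SD of non-fluorescent compounds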;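 note: AP2 carries R879A mutation and is captured from E. coli lysate; bead-bound FITC arrestin peptide fluorescence measuring arrestin peptide binding to AP2; 0% = DMSO wells and 100% = excess unlabeled arrestin peptide control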); conditions: FITC arrestin peptide, at 10 µM, stronger effect = higher value, AP2 beta2 appendage fragment, R879A mutant
[12] = yeast V-ATPase proton transport modulators, S. cerevisiae, pHLuorin, HTS validation (AID 504600; in the data active = response above about 15%;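 note: plate controls were DMSO for no effect and reference compound for full effect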); conditions: S. cerevisiae pHLuorin cytosolic pH, at 10 µM, stronger effect = higher value
[13] = system: anti-desmoglein-3 scFv antibody binding to human DSG3; test: inhibitors of anti-DSG3 scFv binding to DSG3, pilot screen, biochemical, validation compound set, bead-based, flow cytometry (AID 588368); conditions: Protein G beads, DSG3-Fc, scFv-GFP binding, at 10 µM, stronger effect = lower value;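 note: signal is the median channel fluorescence of bead-bound GFP antibody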
[14] = inhibitors of fungal efflux pumps CDR1, CDR2, MDR1, pilot screen, validation compound set, multiplex, phenotypic (AID 588506;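 active = efflux inhibition above 0.42, the validation set average plus 4 SD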;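 note: Nile Red retained in cells so higher fluorescence means more efflux inhibition; 0 = negative control wells and 1 = enniatin B 25 µM full block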); conditions: S. cerevisiae pump-expressing triplex, Nile Red efflux flow cytometry; at 10 µM; stronger effect = higher value; the pumps come from Candida albicans
[15] = target: ATP-binding cassette sub-family B member 6 (Homo sapiens) (UniProt Q9NP58); test: ABCB6 transporter inhibitors, pilot screen, K562-ABCB6 cells, flow cytometry, validation set (AID 588550;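 active = inhibition above the screen-wide mean plus 3 SD, about 51%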;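 note: 0% = DMSO wells and 100% = benzethonium chloride 70 µM positive control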); conditions: K562-ABCB6 porphyrin accumulation, 1 h, at 10 µM, stronger effect = higher value
[16] = promoters of myeloid differentiation in arrested cells, primary screen, cell-based, GFP/MAC1 double positive, flow cytometry, validation set (AID 588685;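 active = differentiation response of at least 50%, scaled between solvent and reference control, from cells with both markers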;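 note: compound exposure lasts four days before antibody staining and flow analysis; 0% = DMSO wells and 100% = 5 µM fulvestrant positive control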); conditions: ER-HoxA9 marrow cells, stronger effect = higher value, normalized: vehicle 0, fulvestrant 100

Integrin beta-1 (Homo sapiens) + Integrin alpha-4 (Homo sapiens), sequence (P05556 whole entry, looked up): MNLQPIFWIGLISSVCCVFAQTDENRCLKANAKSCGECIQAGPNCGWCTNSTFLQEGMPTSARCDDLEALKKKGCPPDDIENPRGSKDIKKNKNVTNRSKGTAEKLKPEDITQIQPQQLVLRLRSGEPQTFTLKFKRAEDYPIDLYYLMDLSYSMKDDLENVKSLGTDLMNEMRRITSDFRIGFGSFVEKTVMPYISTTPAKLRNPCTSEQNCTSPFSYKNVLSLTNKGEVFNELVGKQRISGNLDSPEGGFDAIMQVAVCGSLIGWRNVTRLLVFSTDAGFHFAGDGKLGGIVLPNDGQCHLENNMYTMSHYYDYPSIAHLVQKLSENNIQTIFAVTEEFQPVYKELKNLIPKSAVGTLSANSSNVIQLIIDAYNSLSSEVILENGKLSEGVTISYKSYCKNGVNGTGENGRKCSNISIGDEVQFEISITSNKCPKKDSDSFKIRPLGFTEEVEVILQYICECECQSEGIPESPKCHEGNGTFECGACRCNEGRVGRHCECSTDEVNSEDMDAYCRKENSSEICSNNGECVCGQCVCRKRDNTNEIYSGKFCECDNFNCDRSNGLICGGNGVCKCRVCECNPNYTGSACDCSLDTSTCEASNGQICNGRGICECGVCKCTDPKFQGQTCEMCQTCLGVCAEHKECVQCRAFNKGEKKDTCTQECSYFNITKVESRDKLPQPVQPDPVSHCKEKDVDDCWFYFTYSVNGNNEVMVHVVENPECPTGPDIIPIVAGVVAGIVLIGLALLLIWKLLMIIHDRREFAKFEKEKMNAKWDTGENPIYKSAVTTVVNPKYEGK
Integrin beta-1 (Homo sapiens) + Integrin alpha-4 (Homo sapiens), sequence (P13612 whole entry, looked up): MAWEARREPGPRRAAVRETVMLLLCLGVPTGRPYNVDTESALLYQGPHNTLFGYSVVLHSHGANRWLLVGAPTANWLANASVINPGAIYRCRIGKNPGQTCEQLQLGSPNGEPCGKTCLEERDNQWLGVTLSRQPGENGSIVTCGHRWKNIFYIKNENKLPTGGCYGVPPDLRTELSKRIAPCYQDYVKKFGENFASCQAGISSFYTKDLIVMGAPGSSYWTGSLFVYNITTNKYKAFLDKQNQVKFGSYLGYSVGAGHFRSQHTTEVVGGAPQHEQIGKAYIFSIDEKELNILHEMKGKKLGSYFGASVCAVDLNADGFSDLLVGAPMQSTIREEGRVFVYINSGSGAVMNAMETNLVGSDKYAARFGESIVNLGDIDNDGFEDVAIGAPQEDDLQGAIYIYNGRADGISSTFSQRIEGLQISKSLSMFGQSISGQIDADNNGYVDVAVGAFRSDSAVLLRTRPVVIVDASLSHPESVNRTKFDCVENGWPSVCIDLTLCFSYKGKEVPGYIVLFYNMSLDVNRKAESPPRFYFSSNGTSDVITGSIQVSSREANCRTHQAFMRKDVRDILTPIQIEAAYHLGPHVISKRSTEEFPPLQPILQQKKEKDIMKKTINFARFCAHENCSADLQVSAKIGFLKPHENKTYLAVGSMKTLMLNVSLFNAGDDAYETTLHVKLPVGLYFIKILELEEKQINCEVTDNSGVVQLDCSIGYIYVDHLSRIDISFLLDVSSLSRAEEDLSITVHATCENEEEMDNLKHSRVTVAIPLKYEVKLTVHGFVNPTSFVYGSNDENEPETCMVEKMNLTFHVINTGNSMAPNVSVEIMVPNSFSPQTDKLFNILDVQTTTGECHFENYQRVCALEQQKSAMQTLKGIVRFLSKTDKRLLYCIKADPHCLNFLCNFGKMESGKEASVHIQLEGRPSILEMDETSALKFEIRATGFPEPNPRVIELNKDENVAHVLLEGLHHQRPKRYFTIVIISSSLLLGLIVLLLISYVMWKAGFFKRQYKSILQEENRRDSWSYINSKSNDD
AP-2 complex subunit beta (Homo sapiens), sequence (P63010 whole entry, looked up, the tested form may be a part, one chain of several): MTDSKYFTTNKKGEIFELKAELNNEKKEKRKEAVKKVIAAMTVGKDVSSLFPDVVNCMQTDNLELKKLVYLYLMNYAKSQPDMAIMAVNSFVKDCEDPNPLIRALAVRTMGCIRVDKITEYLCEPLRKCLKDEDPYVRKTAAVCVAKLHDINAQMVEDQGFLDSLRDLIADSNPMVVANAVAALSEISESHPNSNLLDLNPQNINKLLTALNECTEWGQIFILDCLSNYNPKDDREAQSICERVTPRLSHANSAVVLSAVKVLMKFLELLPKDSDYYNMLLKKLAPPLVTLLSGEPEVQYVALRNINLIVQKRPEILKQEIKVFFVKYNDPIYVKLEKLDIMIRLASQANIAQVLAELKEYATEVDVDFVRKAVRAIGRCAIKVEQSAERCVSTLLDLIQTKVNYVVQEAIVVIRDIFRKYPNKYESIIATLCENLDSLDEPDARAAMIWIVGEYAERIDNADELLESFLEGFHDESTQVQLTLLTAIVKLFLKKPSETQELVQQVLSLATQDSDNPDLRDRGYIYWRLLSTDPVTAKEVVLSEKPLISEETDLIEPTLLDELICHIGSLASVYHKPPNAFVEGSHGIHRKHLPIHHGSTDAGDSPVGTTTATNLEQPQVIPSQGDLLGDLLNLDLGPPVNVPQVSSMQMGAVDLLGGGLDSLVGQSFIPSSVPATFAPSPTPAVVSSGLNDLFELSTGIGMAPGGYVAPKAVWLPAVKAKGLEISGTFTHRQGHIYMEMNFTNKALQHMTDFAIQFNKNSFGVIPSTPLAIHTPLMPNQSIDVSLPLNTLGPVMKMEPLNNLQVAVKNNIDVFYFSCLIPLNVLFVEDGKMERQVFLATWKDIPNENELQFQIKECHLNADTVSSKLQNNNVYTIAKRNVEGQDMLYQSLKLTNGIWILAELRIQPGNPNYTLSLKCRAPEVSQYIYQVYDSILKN
Beta-2 adrenergic receptor (Homo sapiens), sequence (P07550 whole entry, looked up): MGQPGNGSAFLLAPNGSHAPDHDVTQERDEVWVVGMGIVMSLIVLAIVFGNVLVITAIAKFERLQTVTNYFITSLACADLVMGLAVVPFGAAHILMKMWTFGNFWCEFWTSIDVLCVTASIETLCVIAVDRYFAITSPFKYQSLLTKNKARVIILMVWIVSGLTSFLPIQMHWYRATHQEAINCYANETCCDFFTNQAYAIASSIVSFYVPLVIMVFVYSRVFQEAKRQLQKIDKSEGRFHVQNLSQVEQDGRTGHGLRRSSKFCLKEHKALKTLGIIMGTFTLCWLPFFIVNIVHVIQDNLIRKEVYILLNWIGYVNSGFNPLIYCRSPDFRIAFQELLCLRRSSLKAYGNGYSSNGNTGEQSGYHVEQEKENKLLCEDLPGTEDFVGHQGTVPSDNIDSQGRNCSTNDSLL
ATP-binding cassette sub-family B member 6 (Homo sapiens), sequence (Q9NP58 whole entry, looked up): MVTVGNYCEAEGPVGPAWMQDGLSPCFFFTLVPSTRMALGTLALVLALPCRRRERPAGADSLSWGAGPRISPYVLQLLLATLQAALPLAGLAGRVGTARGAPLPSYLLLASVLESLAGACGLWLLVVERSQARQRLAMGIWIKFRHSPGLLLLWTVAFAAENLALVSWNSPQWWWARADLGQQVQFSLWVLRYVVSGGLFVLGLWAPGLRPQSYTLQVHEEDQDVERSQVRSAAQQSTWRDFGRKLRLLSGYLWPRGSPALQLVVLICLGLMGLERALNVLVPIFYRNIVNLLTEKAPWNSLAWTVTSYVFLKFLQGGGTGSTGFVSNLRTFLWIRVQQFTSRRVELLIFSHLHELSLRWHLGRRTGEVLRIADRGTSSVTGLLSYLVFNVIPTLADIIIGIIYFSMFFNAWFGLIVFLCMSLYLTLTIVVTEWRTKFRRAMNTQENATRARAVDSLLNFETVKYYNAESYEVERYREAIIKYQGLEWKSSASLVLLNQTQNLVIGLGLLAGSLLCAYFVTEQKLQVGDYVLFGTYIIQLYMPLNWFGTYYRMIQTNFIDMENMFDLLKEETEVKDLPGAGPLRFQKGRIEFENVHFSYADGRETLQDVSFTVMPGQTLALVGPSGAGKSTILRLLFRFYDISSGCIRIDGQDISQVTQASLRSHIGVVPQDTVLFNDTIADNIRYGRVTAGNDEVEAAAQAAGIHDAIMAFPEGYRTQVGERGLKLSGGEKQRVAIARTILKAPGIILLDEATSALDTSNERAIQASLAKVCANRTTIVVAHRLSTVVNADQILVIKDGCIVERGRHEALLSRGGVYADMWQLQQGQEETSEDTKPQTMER
Beta-adrenergic receptor kinase 1 (Homo sapiens), sequence (P25098 whole entry, looked up): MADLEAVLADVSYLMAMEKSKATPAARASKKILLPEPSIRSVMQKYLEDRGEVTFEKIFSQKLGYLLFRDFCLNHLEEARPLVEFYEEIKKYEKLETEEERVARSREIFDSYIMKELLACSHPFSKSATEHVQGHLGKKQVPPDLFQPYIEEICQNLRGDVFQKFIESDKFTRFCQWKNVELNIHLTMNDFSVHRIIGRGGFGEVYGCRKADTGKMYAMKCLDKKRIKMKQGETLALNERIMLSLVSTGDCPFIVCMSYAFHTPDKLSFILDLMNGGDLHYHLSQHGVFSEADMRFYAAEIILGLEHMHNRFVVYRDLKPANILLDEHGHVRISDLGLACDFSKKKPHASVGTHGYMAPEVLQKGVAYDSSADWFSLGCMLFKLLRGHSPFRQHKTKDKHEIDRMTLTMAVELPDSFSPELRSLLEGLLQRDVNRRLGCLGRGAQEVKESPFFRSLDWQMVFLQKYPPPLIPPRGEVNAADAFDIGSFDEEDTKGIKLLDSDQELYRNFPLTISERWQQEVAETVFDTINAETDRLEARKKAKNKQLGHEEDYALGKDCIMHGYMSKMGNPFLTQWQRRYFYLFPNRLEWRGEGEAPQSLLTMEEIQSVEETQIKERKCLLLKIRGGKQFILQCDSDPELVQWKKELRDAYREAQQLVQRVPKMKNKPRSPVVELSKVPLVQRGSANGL

SMILES	percent of DMSO control GFP [1]	GFP response vs DMSO [2]	percent response of DMSO control [3]	GFP response vs DMSO [4]	GFP response, % of DMSO [5]	double positive events [6] [%]	vesicle binding response [6]	inhibition [7]	superoxide response (% of plate) [8]	aptamer binding inhibition [9]	response [10]	inhibition [11]	response [12]	binding (% of control) [13]	efflux inhibition (fraction of control) [14]	inhibition [15]	differentiation response [16]
COC(=O)c1ccc(NC(=O)C23CCC(C)(C(=O)O2)C3(C)C)cc1 (stereo not drawn)	95.2% (inactive)	104% (inactive)	102% (inactive)	115% (inactive)	106% (inactive)	64.8	195% (inactive)	-2.82% (inactive)	99.7% (inactive)	2% (inactive)	-24.2% (inactive)	1.74% (inactive)	-1.33% (inactive)	110% (inactive)	-0.04 (inactive)	6% (inactive)	-4.99% (inactive)
CS(=O)(=O)Nc1ccc([N+](=O)[O-])cc1Oc1ccccc1	95.5% (inactive)	97.6% (inactive)	96.4% (inactive)	115% (inactive)	115% (inactive)	62.2	188% (inactive)	-8.78% (inactive)	106% (inactive)	3% (inactive)	-35% (inactive)	-2.11% (inactive)	2.46% (inactive)	106% (inactive)	-0.09 (inactive)	5% (inactive)	-8.93% (inactive)
Cn1cc(/C=C/C(=O)c2ccccc2)c2ccccc21	98% (inactive)	107% (inactive)	87.2% (inactive)	133% (inactive)	89.7% (inactive)	58.1	230% (inactive)	-1.79% (inactive)	102% (inactive)	1% (inactive)	32.6% (inactive)	4.67% (inactive)	-2% (inactive)	101% (inactive)	-0.1 (inactive)	4% (inactive)	-10.4% (inactive)
C=C1C2(C(=O)Nc3ccc(SC(F)F)cc3)CCC(C2)C1(C)C (stereo not drawn)	103% (inactive)	99.3% (inactive)	105% (inactive)	96% (inactive)	100% (inactive)	66.3	1190% (inactive)	1.62% (inactive)	82.1% (inactive)	1% (inactive)	-6.87% (inactive)	-6.22% (inactive)	1.62% (inactive)	101% (inactive)	-0.29 (inactive)	7% (inactive)	2.2% (inactive)
CC(C)CCc1noc(CN2CCC(CCN3CCCC3=O)CC2)n1	98.3% (inactive)	101% (inactive)	105% (inactive)	99.1% (inactive)	102% (inactive)	62.1	188% (inactive)	23% (inactive)	97.3% (inactive)	-3% (inactive)	-4.37% (inactive)	32.4% (inactive)	-4.25% (inactive)	95.1% (inactive)	-0.39 (inactive)	-3% (inactive)	-13.3% (inactive)
O=c1cc(CN2CCN(c3cccc(Cl)c3)CC2)c2cc(O)c(-c3ccccc3)cc2o1	93% (inactive)	133% (inactive)	102% (inactive)	83.1% (inactive)	92.8% (inactive)	69.1	265% (inactive)	0.64% (inactive)	113% (inactive)	0% (inactive)	6.6% (inactive)	-0.51% (inactive)	-1.13% (inactive)	97.8% (inactive)	-0.02 (inactive)	11% (inactive)	-12.3% (inactive)
CC(CCc1ccccc1)NC(=O)/C=C/c1ccccc1 (stereo not drawn)	92.6% (inactive)	132% (inactive)	107% (inactive)	92.4% (inactive)	81.7% (inactive)	61.8	129% (inactive)	1.61% (inactive)	91.7% (inactive)	5% (inactive)	-12.9% (inactive)	-0.16% (inactive)	1.44% (inactive)	103% (inactive)	-0.13 (inactive)	12% (inactive)	0% (inactive)
O=C(OCC1CCCN2CCCCC12)c1ccc2c(c1)OCO2 (stereo not drawn)	93.7% (inactive)	112% (inactive)	104% (inactive)	75.9% (inactive)	95.9% (inactive)	63.4	208% (inactive)	13.2% (inactive)	99.6% (inactive)	5% (inactive)	-1.89% (inactive)	-5.07% (inactive)	12% (inactive)	104% (inactive)	-0.38 (inactive)	15% (inactive)	0% (inactive)
C[N+](C)(C)CCCCCCCCCC[N+](C)(C)C	94.4% (inactive)	129% (inactive)	103% (inactive)	77% (inactive)	87% (inactive)	70	208% (inactive)	3.55% (inactive)	100% (inactive)	5% (inactive)	-10.3% (inactive)	-6.99% (inactive)	0.2% (inactive)	101% (inactive)	-0.56 (inactive)	12% (inactive)	1.64% (inactive)
OC(CCCN1CCC(O)(c2ccc(Cl)cc2)CC1)c1ccc(F)cc1 (stereo not drawn)	99.6% (inactive)	103% (inactive)	108% (inactive)	101% (inactive)	106% (inactive)	49.2	168% (inactive)	-14.5% (inactive)	96% (inactive)	-3% (inactive)	5.29% (inactive)	-4.86% (inactive)	-0.08% (inactive)	104% (inactive)	-0.005 (inactive)	-1% (inactive)	10.1% (inactive)
C=C(C)[C@@H]1CC=C(CN2CCC(N3CCC(C(=O)N4CCCC4)CC3)CC2)CC1	105% (inactive)	91.9% (inactive)	120% (inactive)	92% (inactive)	101% (inactive)	60.1	292% (inactive)	1.62% (inactive)	92.9% (inactive)	-18% (inactive)	-3.2% (inactive)	-12.5% (inactive)	1.83% (inactive)	130% (inactive)	0.08 (inactive)	-18% (inactive)	6.11% (inactive)
COc1ccccc1/C=C/C(=O)c1c2c(c(C)[nH]c1=O)CCCC2	97.8% (inactive)	96.6% (inactive)	96.4% (inactive)	104% (inactive)	114% (inactive)	65.9	192% (inactive)	17.6% (inactive)	107% (inactive)	8% (inactive)	-4.6% (inactive)	1.34% (inactive)	17.4% (active)	106% (inactive)	-0.13 (inactive)	4% (inactive)	15.7% (inactive)
COc1cc(CO)ccc1OCc1nnnn1-c1ccc(C)cc1	102% (inactive)	105% (inactive)	102% (inactive)	95.9% (inactive)	101% (inactive)	58.4	163% (inactive)	2.93% (inactive)	107% (inactive)	-1% (inactive)	6.38% (inactive)	-5.08% (inactive)	10.4% (inactive)	97.3% (inactive)	0.64 (active)	-8% (inactive)	-1.65% (inactive)
CC(C)(C)NCC(O)COc1cccc2c1C[C@H](O)[C@H](O)C2 (stereo partly drawn)	104% (inactive)	108% (inactive)	98.9% (inactive)	88.1% (inactive)	98.1% (inactive)	62.6	1270% (inactive)	-16% (inactive)	104% (inactive)	3% (inactive)	0.85% (inactive)	55.4% (active)	-3.23% (inactive)	99.2% (inactive)	0.05 (inactive)	17% (inactive)	14.9% (inactive)
COc1cc(CNc2ccc(C)c(C)c2)cc(OC)c1OC	99% (inactive)	108% (inactive)	107% (inactive)	113% (inactive)	111% (inactive)	60.3	256% (inactive)	6.55% (inactive)	90.2% (inactive)	0% (inactive)	-29.1% (inactive)	16.2% (inactive)	-0.73% (inactive)	101% (inactive)	0 (inactive)	-8% (inactive)	-16.8% (inactive)
CC(=O)NC(NC(=S)N1CCCCCC1)C(Cl)(Cl)Cl (stereo not drawn)	102% (inactive)	104% (inactive)	98.9% (inactive)	95.3% (inactive)	99.5% (inactive)	64.5	126% (inactive)	-20.2% (inactive)	104% (inactive)	0% (inactive)	2.95% (inactive)	-7.04% (inactive)	0.33% (inactive)	94.8% (inactive)	0.05 (inactive)	-1% (inactive)	6.11% (inactive)
c1ccc(Cn2nnc3cnccc32)cc1	104% (inactive)	101% (inactive)	104% (inactive)	106% (inactive)	107% (inactive)	57.9	67.8% (inactive)	4.27% (inactive)	113% (inactive)	2% (inactive)	0.22% (inactive)	-12.1% (inactive)	0.84% (inactive)	102% (inactive)	0.33 (inactive)	9% (inactive)	-10.4% (inactive)
Cc1ncc(CN2CCC(CO)(CCc3ccccc3)CC2)s1	101% (inactive)	111% (inactive)	104% (inactive)	102% (inactive)	110% (inactive)	62.3	98.1% (inactive)	6.95% (inactive)	97.2% (inactive)	2% (inactive)	-0.43% (inactive)	-1.19% (inactive)	0.58% (inactive)	107% (inactive)	-0.07 (inactive)	6% (inactive)	-1.65% (inactive)
O=C(CCCn1c(=O)oc2ccccc21)N1CCN(c2ccc(F)cc2)CC1	101% (inactive)	93% (inactive)	103% (inactive)	77.7% (inactive)	91.4% (inactive)	46.7	9.2% (active)	-1.79% (inactive)	111% (inactive)	1% (inactive)	10.4% (inactive)	-3.97% (inactive)	1.31% (inactive)	102% (inactive)	0.15 (inactive)	9% (inactive)	-26.4% (inactive)
